Here are results for 19 compounds from the antibiotic and cytotoxicity screens of Wong et al. (2023).

Out of some 39,000 compounds screened, about 500 (1.3%) were called active. This is one part of a sample in which actives are shown more often than they occur.

This experiment concerns S. aureus RN4220. Nature of the experiment: growth inhibition call (relative growth <= 0.2). The following applies: 50 µM.
For the compound `C[C@H]1CCCCO[C@@H](CN(C)C(=O)Cc2ccccc2)[C@@H](C)CN([C@@H](C)CO)C(=O)c2cc(NS(=O)(=O)c3ccc(F)cc3)ccc2O1`, the growth inhibition call was “inactive”.
For `C[C@H]1CN([C@@H](C)CO)C(=O)c2cccc(NS(=O)(=O)c3cn(C)cn3)c2O[C@H]1CN(C)S(=O)(=O)c1ccccc1` the value was “inactive”.
Under `CN(C)CCC=C1c2ccccc2CCc2ccccc21.Cl` stands “inactive”; under `COc1ccc(S(=O)(=O)N(C)C[C@@H]2Oc3ccc(NS(C)(=O)=O)cc3C(=O)N([C@H](C)CO)C[C@@H]2C)cc1`, “inactive”.
Under `COc1ccccc1NC(=O)N(C)C[C@H]1Oc2ncc(C#CCN(C)C)cc2C(=O)N([C@@H](C)CO)C[C@@H]1C` stands “inactive”.
Consider `CC(C)(C)c1ccc(OC[C@@H](O)CN)cc1`, for which the growth inhibition call is “active”.
For the compound `CC1(C(=O)O)CCC2(C)CCC3(C)C(=CC(=O)C4C5(C)CCC(O)C(C)(C)C5CCC43C)C2C1` (stereo not drawn), the growth inhibition call was “inactive”.
Under `O=C(C[C@@H]1CC[C@H]2[C@@H](COC[C@H](O)CN2C(=O)Nc2cc(Cl)cc(Cl)c2)O1)N1CCOCC1` stands “inactive”; under `C[N+](C)(C)CCCCCCNC(=O)[C@H]1C[C@H]2C(=O)N[C@@H](CCCC[N+](C)(C)C)C(=O)N2[C@H]1c1ccc(O)cc1`, “inactive”; under `C[C@@H]1CN([C@@H](C)CO)C(=O)c2cccc(NC(=O)C3CC3)c2O[C@@H]1CN(C)C(=O)NC1CCCCC1`, “inactive”.
Under `C[C@@H]1CN([C@H](C)CO)C(=O)c2cccc(NC(=O)Nc3cccc4ccccc34)c2O[C@@H]1CN(C)C(=O)Nc1cccc2ccccc12` stands “inactive”.
Take `CCC(=O)Nc1ccc(Cl)cc1`: the growth inhibition call is “inactive”.
For `CCO[C@@H]1OC(C(=O)N2CCOCC2)=C[C@H](c2ccccc2)[C@H]1CCCOC(=O)NCCCCCC(=O)NO` the value was “inactive”.
As for `C=CC[C@@H](CC(=O)N[C@H](CO)Cc1ccccc1)C(=O)N[C@H](C)COC(=O)[C@@H](CC=C)CC(=O)OC(C)(C)C`, the growth inhibition call is “inactive”.
For `COc1cccc(S(=O)(=O)N(C)C[C@@H]2Oc3ncc(C#CC(C)C)cc3C(=O)N([C@@H](C)CO)C[C@H]2C)c1`, the growth inhibition call is “inactive”.
For `COc1ccc2c3c([nH]c2c1)[C@H](CO)N(C[C@]13CN(Cc2cc(on2)-c2ccccc2)C1)C(=O)Nc1ccc(cc1)F` the value was “inactive”; for `Cc1cc(C)c(-c2ccc(NC(=O)[C@H](Cc3ccc(C(=O)NCCS(=O)(=O)O)cc3)c3ccc(-c4ccc(C(C)(C)C)cc4)cc3)cc2)c(C)c1`, “inactive”; for `CCCCCC(=O)Cc1cc(O)cc(O)c1C(=O)Oc1cc(CC(=O)CCCCC)c(C(=O)O)c(OC)c1`, “active”.
As to `C[C@H]1CN([C@@H](C)CO)C(=O)c2cc(NS(C)(=O)=O)ccc2O[C@@H]1CN(C)C(=O)Nc1ccc(F)cc1`, the growth inhibition call was “inactive”.
